The target of experiment [1] is T1, Aspartate--tRNA(Asp/Asn) ligase (Mycobacterium tuberculosis (strain ATCC 25618 / H37Rv)) (UniProt P9WFW3). Note: in the data most compounds retested in dose-response had high values.
T1 sequence (whole entry): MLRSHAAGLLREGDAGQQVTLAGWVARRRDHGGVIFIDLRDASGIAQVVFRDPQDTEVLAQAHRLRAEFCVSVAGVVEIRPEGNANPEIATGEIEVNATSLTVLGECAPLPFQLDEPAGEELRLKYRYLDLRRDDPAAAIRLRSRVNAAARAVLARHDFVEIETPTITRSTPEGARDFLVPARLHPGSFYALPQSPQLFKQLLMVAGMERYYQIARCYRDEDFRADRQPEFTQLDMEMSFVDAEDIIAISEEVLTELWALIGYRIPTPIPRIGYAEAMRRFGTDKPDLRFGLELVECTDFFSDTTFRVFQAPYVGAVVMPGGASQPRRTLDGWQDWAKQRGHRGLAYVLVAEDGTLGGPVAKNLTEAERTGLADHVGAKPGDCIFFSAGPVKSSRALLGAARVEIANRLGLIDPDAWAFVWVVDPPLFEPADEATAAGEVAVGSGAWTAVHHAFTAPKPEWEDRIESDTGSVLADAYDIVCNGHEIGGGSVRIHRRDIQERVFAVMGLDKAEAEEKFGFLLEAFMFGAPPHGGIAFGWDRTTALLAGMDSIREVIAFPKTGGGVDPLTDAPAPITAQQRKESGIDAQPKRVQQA
Nature of the experiment: Assay for Asp RNA synthetase-1 from Mycobacterium tuberculosis. It counts as functional. Further details: scale not given: direction of the effect not stated beside the values. As to conditions: 30 µM.

In experiment [2] the target is Shiga toxin 2 (Escherichia coli O157:H7) (UniProt P09385+P09386). In words: E. coli 0.157:H7 Shiga Toxin SOP - stx2 screening assay. It counts as functional. Also on record: scale not given: direction of the effect not stated beside the values. As to conditions: 30 µM.

Percent Effect data for 51 molecules are collected here from ChEMBL document CHEMBL3988442, “University of Dundee, Small-Polar-MMV Screening Library” (2021).

SMILES strings stand for the structures.

With `CC(C)NC(=O)[C@@H]1C[C@H](N)CN1C(=O)c1cc2ccccc2[nH]c1=O`, the Percent Effect is -2.73% in experiment [1] and -0.544% in experiment [2].
The matching figures for `COC(=O)C(NC(=O)COC1CCCC1)c1cc(F)ccc1F` (configuration not stated): -3.52% and -22.4%.
For `Cc1ccc(C(NC(=O)CC2CCN(C(C)C)CC2)C(=O)O)cc1` (configuration not stated), in that order: -0.279% and 10.7%.
As for `COCCN(Cc1ccc(F)cc1Cl)C(=O)c1ccncc1`, the figures for the Percent Effect in experiment [1] and in experiment [2] were -5.35% and 12%, respectively.
For `CCN1CCN(C(=O)NCCOc2ccc3c(c2)OCO3)CC1`, in that order: -4.65% and -50%.
The matching figures for `CCS(=O)(=O)N(C)c1ccc(C(=O)N2CCCC(C)C2)cc1` (configuration not stated): -3.31% and -3.21%.
For `CCOc1cc(C)nc(N2CCN(Cc3nccn3C)CC2)n1`, the values for the Percent Effect in experiment [1] and in experiment [2] were -4.49% and 5.04%, respectively.
In the case of `COc1ccnc(N2CCN(C(=O)Cc3ccc(C)s3)CC2)n1`, the Percent Effect in experiment [1] stood at 2.36%; in experiment [2], 5.8%.
In the case of `Cc1cc(C(=O)N2CCCC2c2nnc3n2CCCCC3)no1` (configuration not stated), the Percent Effect in experiment [1] is -2.81%; in experiment [2], -2.64%.
The matching figures for `CCn1ccnc1CNCC1CCN(CC(O)c2ccccc2)CC1` (configuration not stated): -3.48% and 0.429%.
The matching figures for `Cn1ccnc1COc1ccc(CO)cc1`: 1.33% and -14.5%.
`CS(=O)(=O)c1ccccc1C(=O)NCCCN1CCc2ccccc2C1`: the values for the Percent Effect in experiment [1] and in experiment [2] were -6.45% and -24.7%, respectively.
For `Cc1ccc(CS(=O)(=O)N2CC[C@H]3[C@H]2CCN3C)cc1`, in that order: -3.51% and -4.23%.
Consider `CC(C)n1ccnc1C1CCN(Cc2ccc(Cl)s2)CC1`, for which the Percent Effect in experiment [1] was 4.1%; in experiment [2], -48.4%.
The matching figures for `Cc1ccc(N2CCCC(NCC(=O)Nc3cc(C)no3)C2)nn1` (configuration not stated): -0.917% and -55.3%.
As for `COc1cc(CNC(=O)Nc2cc(C(F)(F)F)c[nH]c2=O)ccn1`, the Percent Effect is -3.59% in experiment [1] and 25.7% in experiment [2].
The matching figures for `Cn1nccc1C(=O)N1CCOC(Cc2cccnc2)C1` (configuration not stated): -0.485% and -23.7%.
For `Cc1nc[nH]c1CN(C)CC1CCCN(CCc2ccc(Cl)cc2)C1` (configuration not stated), in that order: 4.6% and -62.7%.
The matching figures for `COc1cc(CNC2CCc3nc(C)nn3C2)cc2c1OCCO2` (configuration not stated): -2.19% and -2.67%.
Regarding `O=C(CCC(=O)N1CCCC1c1cccs1)N1CCc2sccc2C1` (configuration not stated), the Percent Effect is -0.31% in experiment [1] and -7.21% in experiment [2].
`CC(C)NS(=O)(=O)c1cc(C(=O)O)cc(-c2ccc(CN(C)C)cc2)c1`: the figures for the Percent Effect in experiment [1] and in experiment [2] were -3.46% and -20.1%, respectively.
For `COc1ccc(C2SC(C)=Nc3c2c(=O)[nH]n3C2CCCCC2)cc1O` (configuration not stated), in that order: 3.89% and -40%.
Turning to `Cc1cccc(-c2nc(CN(Cc3cccs3)CC3CCCO3)no2)c1` (configuration not stated), the Percent Effect in experiment [1] was -0.626%; in experiment [2] it was -5.45%.
As for `Cc1cccc(CS(=O)(=O)NCC(O)Cc2ccccc2)c1` (configuration not stated), the Percent Effect is -8.39% in experiment [1] and 0.958% in experiment [2].
The matching figures for `CC1CCCCN1c1nc2c(c(=O)[nH]1)CCN(Cc1cccnc1)C2` (configuration not stated): 1.98% and -8.32%.
The matching figures for `Cc1noc([C@@H]2C[C@H]3OCC[C@H]3N(S(C)(=O)=O)C2)n1`: -0.616% and -25.2%.
Consider `COCCO[C@@H]1C[C@H]2CN(C(=O)c3cnccn3)CCN2C1`, for which the figures for the Percent Effect in experiment [1] and in experiment [2] were 6.43% and -13%, respectively.
As for `CCN(CC)CCNC(=O)c1cc(C(C)C)nc(N2CCCC2)n1`, the Percent Effect was 2.18% in experiment [1] and -34% in experiment [2].
The matching figures for `N#Cc1ccnc(N2CCN(C(=O)NC3CCS(=O)(=O)C3)CC2)c1` (configuration not stated): -2.74% and 8.29%.
For `CS(=O)(=O)N1CCC(C(=O)NC(Cc2ccsc2)c2nccs2)CC1` (configuration not stated), in that order: -5.91% and 16.3%.
Consider `O=C(Nc1cc(C(F)(F)F)c[nH]c1=O)c1ccco1`, for which the Percent Effect in experiment [1] is -2.75%; in experiment [2], 5.24%.
For `Cc1ccc(CCC(=O)N(C)CCN2CCOCC2)c(C)c1`, in that order: -4.01% and -8.65%.
Turning to `CCc1c(C)nn(CCNC(=O)C2CCCN(C(=O)N(C)C)C2)c1C` (configuration not stated), the Percent Effect was -4.11% in experiment [1] and 20% in experiment [2].
Consider `CC(NC(=O)CCOc1ccccc1Cl)c1nnc2n1CCC2` (configuration not stated), for which the Percent Effect in experiment [1] is -1%; in experiment [2] it was 22.6%.
For `Cn1cc(CN2CC[C@H]3OCC[C@@H](C(=O)N4CCCCO4)[C@@H]3C2)cn1`, in that order: 2.85% and -10.1%.
The matching figures for `COc1ccccc1CNC(=O)C1=NN(c2ccc(C)cc2)C(=O)CN1`: 17.6% and 11%.
The matching figures for `O=C(CCn1ccccc1=O)Nc1ccc(F)c(Cl)c1`: 5.06% and -7.92%.
As to `CC(=O)N1CCc2c(nc(-c3ccccn3)nc2N(C)CC(O)CO)C1` (configuration not stated), the Percent Effect is -6.34% in experiment [1] and 26.6% in experiment [2].
For `CC(NC(=O)N(C)CCCOc1ccc(F)cc1)c1nncn1C` (configuration not stated), the figures for the Percent Effect in experiment [1] and in experiment [2] were -2.37% and -11.9%, respectively.
Regarding `Cc1cnn(CCNCCCOc2ccccc2)c1`, the Percent Effect in experiment [1] was -1.12%; in experiment [2], -1.37%.
On to `Cc1ccc(S(=O)(=O)NC2CNC(=O)C2)cc1C` (configuration not stated), for which the Percent Effect in experiment [1] is -1.98%; in experiment [2], 9.86%.
The matching figures for `c1nc(COCC2CC2)c2n1CCCN(CC1CC1)C2`: -0.611% and -11.2%.
Consider `Fc1ccccc1-c1noc2c1CN(CC1CC1)CC2`, for which the Percent Effect is -1.29% in experiment [1] and -8.88% in experiment [2].
On to `CCOC(=O)c1c(NC(=O)CN2CCN(C(C)=O)CC2)sc2c1CCC2`, for which the Percent Effect is -3.95% in experiment [1] and 16.4% in experiment [2].
In the case of `Cn1cc(C(=O)CC2CCCN2C(=O)c2n[nH]c3ccccc23)cn1` (configuration not stated), the Percent Effect in experiment [1] is -3.71%; in experiment [2] it was 0.49%.
The matching figures for `Fc1cccc(-n2ccc(CN3CCCCC3Cn3cncn3)n2)c1` (configuration not stated): -3.17% and 17.2%.
The matching figures for `CC(=O)NCC(=O)N1CCOC2(CCCN(c3cccnc3)C2)C1` (configuration not stated): 1.34% and -31.3%.
For `O=C(COCc1ccccc1)N1CCCC(n2cncn2)C1` (configuration not stated), in that order: -3.66% and 22.6%.
Regarding `O=C(CCNC(=O)C1CCCC1)NCc1cccnc1-n1cncn1`, the Percent Effect in experiment [1] turned out to be 0.59%; in experiment [2], 23.7%.
The matching figures for `COCCCNC(=O)NCc1ccc(C)cc1`: -3.8% and -59.7%.
For `Cc1ccc(C(=O)N2CCC3(CC2)CCN(CCN(C)C)C3=O)cn1`, in that order: -4% and -1.78%.
